USP17 inh = inhibitors of human USP17 deubiquitinase. A8MUK1. inhibition, % at 50 µM. 47,000 tested, 6.5% active. purified USP17, Ub-rhodamine cleavage fluorescence, 3 h
Target sequence (A8MUK1 whole entry, looked up): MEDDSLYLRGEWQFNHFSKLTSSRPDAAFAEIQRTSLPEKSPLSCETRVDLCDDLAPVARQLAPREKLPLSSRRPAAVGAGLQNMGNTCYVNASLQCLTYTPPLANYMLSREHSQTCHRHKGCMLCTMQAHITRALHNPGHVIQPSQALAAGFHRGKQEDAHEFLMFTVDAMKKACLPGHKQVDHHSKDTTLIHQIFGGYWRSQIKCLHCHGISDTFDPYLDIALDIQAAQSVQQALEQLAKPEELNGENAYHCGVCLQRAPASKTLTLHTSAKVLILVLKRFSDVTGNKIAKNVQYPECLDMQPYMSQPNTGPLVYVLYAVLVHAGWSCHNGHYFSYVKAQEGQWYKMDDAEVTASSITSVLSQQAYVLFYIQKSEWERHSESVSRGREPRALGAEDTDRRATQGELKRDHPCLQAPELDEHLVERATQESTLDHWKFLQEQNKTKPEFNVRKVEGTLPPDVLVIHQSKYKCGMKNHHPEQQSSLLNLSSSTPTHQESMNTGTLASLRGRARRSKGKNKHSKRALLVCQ
USP28 block = inhibitors of human USP28 deubiquitinase | Q96RU2 | purified USP28, Ub-rhodamine cleavage fluorescence, 30 min | inhibition, % at 25 µM | 47,000 tested, 3% active
USP30 block = blocks human USP30 ubiquitin-rhodamine cleavage. Q70CQ3. purified USP30, Ub-rhodamine cleavage fluorescence. inhibition, % at 25 µM. 47,000 tested, 5.3% active. AID 1645860
Numbers without * were called inactive; i = inactive; nt = no result given. This is a sample that favours compounds with a hit; in the whole collection about 11% have one here. Rule as the data show it: active = inhibition above about 30%; inactive = the rest.

SMILES	USP17 inh	USP28 block	USP30 block
O=C(Cc1c(F)cccc1Cl)Nc1ccc2nc3n(c(=O)c2c1)CCCC3	15	nt	nt
O=C1NCCCC12CCN(Cc1cccc(OCc3ccc(F)cc3)c1)CC2	6	4	0
Cc1[nH]c(C(=O)Nc2ccccc2F)c(C)c1S(=O)(=O)N1CCOCC1	-13	-7	-6
COc1ccc2c(c1)CCc1c-2n[nH]c1C(=O)Nc1ccccc1OC	50*	-7	-35
CCn1cc2c(n1)C(COC)CN(C(=O)c1cc(C)nn1CC)C2 (centres undefined)	65*	25	54*
C=C(CCC=C(C)C)[C@H]1CC[C@]2(C)[C@@H]1CC[C@@H]1[C@@]3(C)CC[C@H](O)C(C)(C)[C@@H]3CC[C@]12C	11	4	2
COc1ccccc1CN1C(=O)c2ccccc2CC1(C)C(=O)NC1CCC(C)CC1 (centres undefined)	nt	-16	-4
C[C@H](NC(=O)C1(c2ccccc2)CCN(C(=O)[C@@H]2CCCN2)CC1)C(=O)O	11	4	18
O=C(Cn1cnc2c(cnn2-c2ccc(F)cc2)c1=O)Nc1ccc2c(c1)OCCCO2	10	2	22
CC(C)Cn1c(C2CCCCC2)nc2c(c(=O)c3ccccc3n2C)c1=O	12	-6	5
Cc1ccc(Nc2ncc(C(=O)NCC3COc4ccccc4O3)c3ccccc23)cc1Cl (centres undefined)	0	8	4
O=S(=O)(c1ccc(Cl)c(Cl)c1)N1CCN(c2ccnc3cc(Cl)ccc23)CC1	-18	-10	-2
Cn1c(=O)c2c(ncn2CCOc2ccc(Br)cc2)n(C)c1=O	13	16	22
COc1ccc(C(=O)N2[C@@H](c3ccccc3)[C@@H](C(=O)O)C[C@]23CCCCNC3=O)cc1	-1	-12	-8
Cc1ccccc1CN1CCc2nc(N3CCC(C)CC3)[nH]c(=O)c2C1	-15	-12	-44
COc1cccc(-c2nc(C(N)=O)c3[nH]c(=O)n(-c4cccc(Cl)c4)c3n2)c1OC	51*	-17	-110
Cc1ccccc1NS(=O)(=O)c1cc2[nH]c3c(c2cc1C)C(=O)CCC3	58*	57*	69*
O=C(c1ccccc1F)N1CCC(c2onc3c2CCCC3)CC1	13	15	21
COCCCNC(=O)c1ccc(Cn2c(=O)c3ccccc3n(CC(=O)NC3CCCCC3)c2=O)cc1	62*	20	46*
CC(C)=CCc1c(O)cc2c(c1C)OC(=O)c1c(C)c(Cl)c(O)c(CO)c1O2	37*	49*	39*
Cc1ccccc1NC(=O)CCn1nc(C)c(S(=O)(=O)N2CCOCC2)c1C	-23	-5	-21
O=S1(=O)NCNc2ccccc21	18	3	24
CCCn1c(=O)c(-c2ccc(C(=O)NCc3ccc(OC)cc3)cc2)nc2cccnc21	87*	13	32*
O=C(Nc1nc2ccc(F)cc2s1)c1cccc2c(Br)cccc12	33*	-1	23
COc1ccc(CCNc2nccn(-c3ccc4c(c3)OCO4)c2=O)cc1OC	-3	4	5
SMILES	USP17 inh	USP28 block	USP30 block
CC(=O)N1CCN(c2nc3c(s2)CC(C(=O)Nc2ccccc2C)CC3)CC1 (centres undefined)	-20	-15	-40
CCc1nc(-c2c(C)cc(C)nc2NC(=O)c2ccccc2C)no1	16	9	10
CC(C)Cc1nc2sc3c(SCC(=O)NC4(c5ccccc5)CCCC4)ncnc3c2c2c1CCC2	42*	20	26
O=C1COc2ccc(NC(=O)c3cnn(Cc4ccccc4)c3)cc2N1	63*	12	19
O=c1cc[nH]c2nc(C(Cl)(Cl)Cl)nc(-c3ccccc3)c12	9	-25	-13
Cc1cccc(C)c1NC(=O)C1(N(Cc2ccco2)C(=O)c2ccccc2F)CCCCC1	14	11	36*
COc1ccc(CN2CCCC(Cc3cc(-c4ccccc4)no3)(C(=O)N(C)C)C2)cc1 (centres undefined)	-9	-14	-1
NCCCN=C1N[C@@H]2[C@@H](O)[C@@H](O)[C@H](O)[C@@H](CO)N2C1=O	6	7	5
N#Cc1ccc(C(=O)Nc2cnn(-c3ncc(N4CCCC4)cn3)c2)cc1	5	-24	-74
CCN(CCO)c1ncnc2c1oc1nc3c(cc12)COC(C)(C)C3	-5	-7	-14
COCCn1ccc2nc(C)c(C(=O)Nc3ccc4c(c3)OCO4)cc2c1=O	29	1	-17
COc1ccc(-c2cc3c(=O)n(CC(=O)NCCN(C)C)ncn3n2)cc1	-9	-5	2
COc1cccc(C(=O)NCc2cc(-c3ccc(F)cc3F)on2)c1OC	0	0	40*
O=C(c1cc([N+](=O)[O-])ccc1Cl)c1c(-c2ccccc2)cc2ccccn12	-3	2	0
Cc1ccc(C(=O)CCC(=O)OCC(=O)c2ccc3[nH]c(=O)[nH]c3c2)cc1	55*	52*	34*
O=C1NC2(CCCCCC2)C(=O)N1Cc1nc(-c2ccc(Cl)cc2)no1	40*	-12	-34
O=C(Nc1ccc(N2CCOCC2)cc1)c1cc(=O)[nH]c2ccccc12	60*	9	9
O=C(Cn1c(=O)c2ccccc2n(CC(=O)Nc2cccc(F)c2)c1=O)NCCc1ccccc1	29	20	38*
Cc1cccc(NC(=O)N2CCC3(C2)C(=O)N(C)c2ccccc23)c1 (centres undefined)	0	0	-18
COc1ccc(C(C(=O)NC2CCCC2)N(C(=O)Cn2nnc(-c3ccc(C)o3)n2)c2ccccc2C)cc1 (centres undefined)	22	8	1
COc1ccc(S(=O)(=O)N2CCOC3(COc4ccccc4N(C)C3)C2)cc1 (centres undefined)	-2	-8	-4
CCOc1ccccc1NC(=O)Cn1c(-c2ccc3c(c2)OCO3)cn(-c2ccc(OC)cc2)c1=O	52*	1	28
O=C(/C=C/c1c(F)cccc1Cl)N1CCc2ccccc2C1	75*	43*	29
CC(C(=O)Nc1ccc(F)cc1)n1cnc2nc(N3CCCCC3)ncc2c1=O (centres undefined)	-23	-95	-112
CC1(c2ncc(CNC(=O)c3n[nH]c4c3CCCC4)cn2)CCCCO1 (centres undefined)	10	12	32*
SMILES	USP17 inh	USP28 block	USP30 block
O=C(Cn1cc(S(=O)(=O)N2CCCCC2)ccc1=O)Nc1ccccc1	25	12	8
Cc1ccc(Nc2nc(NCc3ccco3)c3ccccc3n2)cc1	82*	67*	60*
Cc1nc(NCc2nnc3n2CCC3)c2c(-c3ccccc3)csc2n1	5	-6	0
O=C(c1ccccc1)N(Cc1ccncc1)c1nc2ccc(Cl)cc2s1	11	14	4
COc1ccccc1NS(=O)(=O)c1cccc(NC(=O)CCc2nc3ccccc3s2)c1	61*	25	-125
Cc1nnsc1C(=O)NCCc1c[nH]c2ccccc12	-12	-10	-9
Cc1cccc(C)c1NC(=O)COC(=O)c1sc2cc(F)ccc2c1Cl	2	-5	-3
Cc1cc(C)n(-c2nc3c(c(=O)n2CC(=O)Nc2ccc4c(c2)OCO4)CCC3)n1	7	10	19
O=C1CN(C(=O)COc2cccc3ccccc23)c2ccccc2N1	41*	23	6
CCc1cccc(-n2nnnc2N2CCN(C(=O)Nc3cccc(C)c3)CC2)c1	-8	-1	-5
CC1CCCN1C(=O)c1ccn(-c2ccc3ccc(-c4cccnc4)cn23)n1 (centres undefined)	-158	-259	i
